# Test results as given in ChEMBL document CHEMBL1157539, “Thousands of chemical starting points for antimalarial lead identification” (Nature, 2010).
# Tested on: Plasmodium falciparum
# Assay: GSK_TCMDC: Inhibition of Plasmodium falciparum 3D7 in whole red blood cells, using parasite LDH activity as an index of growth. Test compounds present at 2uM
# Format: functional
row,SMILES,Inhibition [%]
1,COc1ccc(NC(=O)/C=C/c2ccccc2Cl)cc1OCCN1CCC(NC2CC2)CC1,100
2,O=C(CSc1nccn1C1CCCCC1)Nc1cc(C(F)(F)F)ccc1Cl,96
3,Cc1ccc(S(C)(=O)=O)cc1/C=C/C(=O)O,96
4,C[C@@H]1CN(C(c2cccc(O)c2)c2cccc(C(=O)N(C)c3cccc(F)c3)c2)[C@@H](C)CN1C(c1cccc(O)c1)c1cccc(C(=O)N(C)c2cccc(F)c2)c1.Cl (stereo partly specified),91
5,CC(C)c1sc(-c2ccc(C(C)(C)C)cc2)nc1C(=O)NCCCN1CCCC1=O,96
6,Cc1cnc(-c2ccc(NC(=O)N3CCc4cc5nccc(N6CCN7CCC[C@H]7C6)c5cc43)c3ccccc23)o1.Cl,100
7,CC(=O)Nc1nc(C(=O)Nc2cccc(-c3ccc(-c4nc5cccc(C)c5[nH]4)s3)c2)cs1,100
8,COc1ccc(-c2cccc(NC(=O)c3ccc(C#N)cc3)c2)cc1CN1CCCC1.O=C(O)C(F)(F)F,98
9,O=C(Nc1ccc(-c2cccc(-c3nc4ccccc4[nH]3)c2)cc1)NC1CC1c1ccccc1 (stereo unspecified),84
10,COc1ccc(Cc2nc(/N=C(\N)Nc3ccccc3)ccc2OC)cc1,93
11,Cc1cc(CN2CCCC(OC(c3ccc(F)cc3)c3ccc(F)cc3)C2)ccc1O (stereo unspecified),89
12,CC[C@H](NC(=O)c1c(CN2CCC(N3CCCCC3)CC2)c(-c2ccccc2)nc2c(Cl)c(O)ccc12)c1ccccc1.Cl,100
13,O=C(Nc1ccc(-c2nc3ccccc3[nH]2)cc1)c1ccc(Cl)c([N+](=O)[O-])c1,99
14,CC(C)C(C(=O)n1cc2c(ccc3nc(N)nc(N)c32)n1)C(C)C,98
15,Cc1ccccc1C(O)CNc1ccnc(Nc2cccc(C#N)c2)n1 (stereo unspecified),94
16,CCOc1ccc(Br)cc1/C=C/C(=O)Nc1ccc2c(c1)CCCN(C)C2.O=C(O)C(F)(F)F,90
17,CC1=C(C(=O)Nc2cc3cn[nH]c3cc2F)C(c2cccc(NS(C)(=O)=O)c2)CC(=O)N1 (stereo unspecified),96
18,CNC(=O)c1cc(S(=O)(=O)N2CCN(c3ccccn3)CC2)c(C)s1,91
19,O=C(/C=C/c1ccc(C(F)(F)F)cc1)NCCCCCN1CCCN(C(=O)Nc2cccc(Cl)c2)CC1,92
20,CCCCCCC(N)c1ccc(OCCCOc2ccc(C(N)CCCCCC)cc2)cc1.Cl (stereo unspecified),88
21,O=C(/C=C/c1ccc(Cl)c(Cl)c1)NCCCCCN1CCC(C(=O)Nc2cccc(Cl)c2)CC1,100
22,Cc1ccc(NC(=O)Nc2ccc(Cl)cc2)cc1-c1cccc(C(=O)Nc2ccc(F)cc2)c1,96
23,O=[N+]([O-])c1cccc(-c2nc(-c3ccc(Br)cc3)[nH]c2-c2ccc(Br)cc2)c1,99
24,O=C(NC1CCN(Cc2ccc(O)cc2)CC1)c1ccc(Cl)c(Cl)c1.O=C(O)C(F)(F)F,95
25,O=C(NC(=O)c1ccccc1O)c1ccccc1O,97
26,CCNc1cc(C(=O)N[C@@H](Cc2ccccc2)[C@H](O)CN[C@@H]2CCc3ccccc32)cc(N2CCCCS2(=O)=O)c1,98

# Tested on: Plasmodium falciparum
# Assay: GSK_TCMDC: Inhibition of Plasmodium falciparum Dd2 in whole red blood cells, using parasite LDH activity as an index of growth. Test compounds present at 2uM
# Format: functional
row,SMILES,Inhibition [%]
1,CCOc1ccc(-c2nonc2NC(=O)c2ccc(OC(C)C)cc2)cc1OCC,100
2,O=[N+]([O-])c1ccc(Nc2nc(N/N=C/c3cc(Cl)cc(Cl)c3O)nc(Nc3ccccc3)n2)cc1,72
3,Cc1cc(-c2ccc(NC(=O)N3CCc4cc(Br)c(N5CCN(C)CC5)cc43)cc2)ccc1C#N,56
4,Cc1sc2ncnc(Sc3nc4ccccc4[nH]3)c2c1C,100
5,COc1cccc2cc(C(=O)N[C@@H](CC(C)C)C(=O)N[C@H](C=NN3CC(=O)NC3=O)CC(C)C)oc12,64
6,Cc1cc2ncn(-c3nccc(NCc4ccc(F)cc4)n3)c2cc1C.O=C(O)C(F)(F)F,83
7,O=C(O)C(F)(F)F.c1cc(CNC2CCCC2)cc(-c2ccc(CNc3ccc4ncccc4c3)cc2)c1,24
8,Br.CC1(C)N=C(N)N=C(N)N1OCc1cccc2c1ccc1ccccc12,97
9,CC(C)(C)c1ccc2[nH]c(-c3ccc(/C=C/C(=O)NC4CCN(Cc5ccccc5)CC4)cc3)nc2c1,96
10,COc1ccc2nc(SC(C)C(=O)c3c[nH]c4ccccc34)[nH]c2c1 (stereo unspecified),98
11,CCN(CC)CCN1C(=O)c2oc3ccc(Cl)cc3c(=O)c2C1c1ccc(SC)cc1 (stereo unspecified),6
12,CC(O)C(C)(CO)NCc1ccc2c3c(cccc13)-c1ccccc1-2.Cl (stereo unspecified),85
13,CSc1cccc(Nc2nc3ccc(S(=O)(=O)NCC(C)C)cc3n2C(C)C(C)C)c1 (stereo unspecified),91
14,CCNC(=O)N[C@@H]1CN[C@@H](C#Cc2cc3c(Nc4ccc(OCc5cccc(F)c5)c(Cl)c4)ncnc3s2)C1,27
15,COc1ccc(NC(=O)/C=C/c2ccccc2Cl)cc1OCCN1CCC(NC2CC2)CC1,66
16,O=C(CSc1nccn1C1CCCCC1)Nc1cc(C(F)(F)F)ccc1Cl,95
17,Cc1ccc(S(C)(=O)=O)cc1/C=C/C(=O)O,1
18,C[C@@H]1CN(C(c2cccc(O)c2)c2cccc(C(=O)N(C)c3cccc(F)c3)c2)[C@@H](C)CN1C(c1cccc(O)c1)c1cccc(C(=O)N(C)c2cccc(F)c2)c1.Cl (stereo partly specified),85
19,CC(C)c1sc(-c2ccc(C(C)(C)C)cc2)nc1C(=O)NCCCN1CCCC1=O,92
20,Cc1cnc(-c2ccc(NC(=O)N3CCc4cc5nccc(N6CCN7CCC[C@H]7C6)c5cc43)c3ccccc23)o1.Cl,45

row,SMILES,Inhibition [%]
1,CC(=O)Nc1nc(C(=O)Nc2cccc(-c3ccc(-c4nc5cccc(C)c5[nH]4)s3)c2)cs1,67
2,COc1ccc(-c2cccc(NC(=O)c3ccc(C#N)cc3)c2)cc1CN1CCCC1.O=C(O)C(F)(F)F,15
3,O=C(Nc1ccc(-c2cccc(-c3nc4ccccc4[nH]3)c2)cc1)NC1CC1c1ccccc1 (stereo unspecified),6
4,COc1ccc(Cc2nc(/N=C(\N)Nc3ccccc3)ccc2OC)cc1,68
5,Cc1cc(CN2CCCC(OC(c3ccc(F)cc3)c3ccc(F)cc3)C2)ccc1O (stereo unspecified),82
6,CC[C@H](NC(=O)c1c(CN2CCC(N3CCCCC3)CC2)c(-c2ccccc2)nc2c(Cl)c(O)ccc12)c1ccccc1.Cl,66
7,O=C(Nc1ccc(-c2nc3ccccc3[nH]2)cc1)c1ccc(Cl)c([N+](=O)[O-])c1,4
8,CC(C)C(C(=O)n1cc2c(ccc3nc(N)nc(N)c32)n1)C(C)C,49
9,Cc1ccccc1C(O)CNc1ccnc(Nc2cccc(C#N)c2)n1 (stereo unspecified),12
10,CCOc1ccc(Br)cc1/C=C/C(=O)Nc1ccc2c(c1)CCCN(C)C2.O=C(O)C(F)(F)F,17
11,CC1=C(C(=O)Nc2cc3cn[nH]c3cc2F)C(c2cccc(NS(C)(=O)=O)c2)CC(=O)N1 (stereo unspecified),97
12,CNC(=O)c1cc(S(=O)(=O)N2CCN(c3ccccn3)CC2)c(C)s1,52
13,O=C(/C=C/c1ccc(C(F)(F)F)cc1)NCCCCCN1CCCN(C(=O)Nc2cccc(Cl)c2)CC1,3
14,CCCCCCC(N)c1ccc(OCCCOc2ccc(C(N)CCCCCC)cc2)cc1.Cl (stereo unspecified),70
15,O=C(/C=C/c1ccc(Cl)c(Cl)c1)NCCCCCN1CCC(C(=O)Nc2cccc(Cl)c2)CC1,0
16,Cc1ccc(NC(=O)Nc2ccc(Cl)cc2)cc1-c1cccc(C(=O)Nc2ccc(F)cc2)c1,52
17,O=[N+]([O-])c1cccc(-c2nc(-c3ccc(Br)cc3)[nH]c2-c2ccc(Br)cc2)c1,44
18,O=C(NC1CCN(Cc2ccc(O)cc2)CC1)c1ccc(Cl)c(Cl)c1.O=C(O)C(F)(F)F,3
19,O=C(NC(=O)c1ccccc1O)c1ccccc1O,79
20,CCNc1cc(C(=O)N[C@@H](Cc2ccccc2)[C@H](O)CN[C@@H]2CCc3ccccc32)cc(N2CCCCS2(=O)=O)c1,97
